Measurements: PubChem BioAssay AID1159580 (chemical genetic matrix, 2015)
The campaign covered roughly 5,500 compounds. About 2,000 (36%) were called active. Inconclusive results (about 18%) are left out. No stated cut-off is given here; in the data, active means normalized growth mostly below about 0.91 (no sharp cut-off); inconclusive means no clear call, values can overlap the other calls; inactive means mostly above about 0.92. This is one part of the list.

Assay: chemical genetic growth profiling, strain panel (AID 1159580);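 further: tested at 20 µM; growth read once vehicle control cultures reached saturation at 30 °C; 1 = growth at the plate median or of vehicle wells; lower values mean less growth of the strain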
Conditions: S. cerevisiae deletion strains, growth OD

Measured: normalized growth

O=S(=O)(O)c1cc(N=C=S)ccc1/C=C/c1ccc(N=C=S)cc1S(=O)(=O)O
inactive: locus YAL021C, strain ccr4, active compounds read low 1.03 | locus YAL026C, strain drs2, active compounds read low 1.01 | locus YAL030W, strain snc1, active compounds read low 1.02 | locus YBL061C, strain skt5, active compounds read low 1.03 | locus YBR009C, strain hhf1, active compounds read low 1.05 | locus YBR023C, strain chs3, active compounds read low 1.02 | locus YBR171W, strain sec66, active compounds read low 1.04 | locus YBR231C, strain swc5, active compounds read low 1.03 | locus YBR279W, strain paf1, active compounds read low 1.01 | locus YCL011C, strain gbp2, active compounds read low 1.02 | locus YCL016C, strain dcc1, active compounds read low 1.03 | locus YCL061C, strain MRC1, active compounds read low 1.02 | locus YCL069W, strain vba3, active compounds read low 1.02 | locus YCR088W, strain abp1, active compounds read low 1.02 | locus YDL005C, strain med2, active compounds read low 1.03 | locus YDL040C, strain nat1, active compounds read low 1.02 | locus YDR001C, strain nth1, active compounds read low 1.02 | locus YDR069C, strain doa4, active compounds read low 1.05 | locus YDR137W, strain rgp1, active compounds read low 1.01 | locus YDR159W, strain sac3, active compounds read low 1.06 | locus YDR195W, strain ref2 1.03 | locus YDR297W, strain sur2, active compounds read low 1.03 | locus YDR334W, strain swr1, active compounds read low 1.02 | locus YDR335W, strain msn5, active compounds read low 1.03 | locus YDR392W, strain spt3, active compounds read low 0.919 | locus YEL003W, strain gim4, active compounds read low 1.02 | locus YEL037C, strain rad23, active compounds read low 1.02 | locus YEL061C, strain CIN8 (second series), active compounds read low 1.02 | locus YER015W, strain faa2, active compounds read low 1.03 | locus YER016W, strain bim1, active compounds read low 1.03 | locus YER111C, strain swi4, active compounds read low 1.03 | locus YER155C, strain BEM2 (second series), active compounds read low 1.04 | locus YFR010W, strain ubp6, active compounds read low 1.03 | locus YGL167C, strain pmr1, active compounds read low 1.03 | locus YGL173C, strain kem1, active compounds read low 1.04 | locus YGL227W, strain vid30, active compounds read low 1.03 | locus YGL240W, strain doc1, active compounds read low 1.03 | locus YGL253W, strain hxk2, active compounds read low 1.03 | locus YHR013C, strain ard1, active compounds read low 1.04 | locus YHR027C, strain rpn1, active compounds read low 1.02 | locus YHR030C, strain SLT2, active compounds read low 0.996 | locus YHR079C, strain IRE1, active compounds read low 1.04 | locus YHR142W, strain chs7, active compounds read low 1.04 | locus YJL092W, strain hpr5, active compounds read low 1.01 | locus YJL095W, strain BCK1 (second series), active compounds read low 1.02 | locus YJL095W, strain BCK1, active compounds read low 0.99 | locus YJL115W, strain asf1, active compounds read low 1.02 | locus YJL129C, strain trk1, active compounds read low 1.06 | locus YJL154C, strain vps35, active compounds read low 1.02 | locus YJL164C, strain tpk1, active compounds read low 0.994 | locus YJL166W, strain qcr8, active compounds read low 1.02 | locus YJL187C, strain SWE1, active compounds read low 1.02 | locus YJR066W, strain TOR1, active compounds read low 0.924 | locus YKL160W, strain elf1, active compounds read low 1.02 | locus YKR026C, strain gcn3, active compounds read low 1.02 | locus YKR091W, strain srl3, active compounds read low 1.03 | locus YLL001W, strain dnm1, active compounds read low 1.01 | locus YLL026W, active compounds read low 1.01 | locus YLL041C, strain sdh2, active compounds read low 1.02 | locus YLR027C, strain aat2, active compounds read low 1.02 | locus YLR113W, strain HOG1, active compounds read low 1.11 | locus YLR221C, strain rsa3, active compounds read low 1.02 | locus YLR258W, strain gsy2, active compounds read low 1.03 | locus YLR262C, strain YPT6 (second series), active compounds read low 1.04 | locus YLR320W, strain mms22, active compounds read low 1.05 | locus YLR342W, strain FKS1, active compounds read low 1.04 | locus YLR357W, strain rsc2, active compounds read low 0.993 | locus YLR370C, strain arc18, active compounds read low 1.03 | locus YLR384C, strain iki3, active compounds read low 1.03 | locus YML120C, strain ndi1, active compounds read low 1.01 | locus YMR058W, strain fet3, active compounds read low 1.01 | locus YMR125W, strain sto1, active compounds read low 1.03 | locus YMR129W, active compounds read low 1.02 | locus YMR205C, strain PFK2, active compounds read low 1.06 | locus YMR231W, strain pep5, active compounds read low 1.02 | locus YNL071W, strain lat1, active compounds read low 1.02 | locus YNL183C, strain NPR1, active compounds read low 0.961 | locus YNL209W, strain ssb2, active compounds read low 1.03 | locus YNL248C, strain rpa49, active compounds read low 1 | locus YNL322C, strain KRE1 (second series), active compounds read low 1.03 | locus YNR049C, strain mso1, active compounds read low 1.03 | locus YOR001W, strain rrp6, active compounds read low 0.999 | locus YOR070C, strain gyp1, active compounds read low 1.01 | locus YOR080W, strain dia2, active compounds read low 1.04 | locus YOR083W, strain WHI5, active compounds read low 1.01 | locus YOR106W, strain vam3, active compounds read low 1.04 | locus YOR231W, strain MKK1, active compounds read low 1.03 | locus YOR265W, strain rbl2, active compounds read low 1.02 | locus YOR270C, strain vph1, active compounds read low 1.04 | locus YOR290C, strain snf2, active compounds read low 0.954 | locus YPL051W, strain arl3, active compounds read low 0.994 | locus YPL078C, strain atp4, active compounds read low 1.02 | locus YPL106C, strain sse1, active compounds read low 1.05 | locus YPL240C, strain hsp82, active compounds read low 1.03 | locus YPL256C, strain CLN2, active compounds read low 1.11
